Laboratory results taken from PubChem BioAssay (NCI).
Compounds without any hit were thinned out: in the full panel of roughly 83,000, 20% have a hit.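 Negative percent growth values reflect cell death: -40 means 40% of the cells present at the start died, and -100 means all died.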 Unmarked numbers belong to inactive results. Active and inactive are the calls of the source. How the source made its calls: active means growth percent below 10; inactive means the rest.

Key:
Assay in all cases: NCI-60 one-dose screen, 48 h (100 = growth as untreated, 0 = no growth, -100 = all killed)
Details in all cases: 10 µM
[1] = system: NCI-H23 lung
[2] = system: NCI-H226 lung
[3] = system: NCI-H322M lung
[4] = system: HOP-62 NSCLC
[5] = system: NCI-H460 lung
[6] = system: NCI-H522 lung
[7] = system: A549/ATCC NSCLC
[8] = system: 786-0 renal
[9] = system: COLO 205 colon

| SMILES | growth [1] | growth [2] | growth [3] [%] | growth [4] | growth [5] | growth [6] | growth [7] | growth [8] [%] | growth [9] [%] |
| --- | --- | --- | --- | --- | --- | --- | --- | --- | --- |
| CC(=O)c1c[nH]c2ccccc12 | 106% | 97.5% | 101 | 95.8% | 113% | 92.9% | 103% | 103 | 119 |
| O=C(O)C(Cc1ccccc1)C(=O)O | 95.1% | 95.5% | 105 | 118% | 101% | 106% | 103% | 99.4 | 110 |
| COc1ccccc1NC(=O)c1cc2cc(Br)ccc2cc1O | 4.53% (active) | 8.51% (active) | 22.6 | 6.34% (active) | 2.06% (active) | -24.5% (active) | 3.54% (active) | 14.1 | 50.8 |
| OCc1ccc(-c2ccc(-c3ccc(CO)s3)o2)s1 | 47.5% | -23.9% (active) | 55.3 | 67.1% | -4.49% (active) | 25.9% | 19.8% | 30.2 | 13.1 |
| O=c1[nH]cc(Cl)cc1O | 96.4% | 95.5% | 97.1 | 103% | 94.1% | 60.7% | 75.2% | 101 | 112 |
| Cc1ccc(Cl)cc1NC(=O)N(C)CCO | 110% | 115% | 116 | 109% | 108% | -7.39% (active) | 59.5% | 109 | 144 |
| Oc1ccc2c(c1)OCC1(O)Cc3cc(O)c(O)cc3C21 (stereo not drawn) | 86.9% | 98.2% | 103 | 82.2% | 112% | -34.1% (active) | 93.7% | 95.2 | 165 |
| c1ccc2c(N3CCCCC3)ncnc2c1 | 86.4% | 87.2% | 117 | 100% | 97.8% | 47.6% | 86.9% | 98.7 | 88.5 |
| COC(=O)c1cccnc1 | 95.6% | 98% | 106 | 99.4% | 105% | 78.2% | 91.9% | 87.1 | 95.3 |
| Oc1ccc(O)cc1 | 96.3% | 110% | 106 | 106% | 113% | -40.8% (active) | 102% | 114 | 112 |
| COc1ccc(Oc2c(I)cc(CC(NC(C)=O)C(=O)O)cc2I)cc1 (stereo not drawn) | 61.9% | 73% | 102 | 80.9% | 104% | 103% | 87.3% | 71.7 | 108 |
| CC(=O)Nc1ccc(NC(C)=O)c2c1C(=O)c1ccccc1C2=O | 89.5% | 81.7% | 89.1 | 81.9% | 102% | 89.3% | 96.2% | 91 | 87.6 |
| COc1ccc(C)cc1OC | 96.4% | 98.8% | 88.8 | 102% | 107% | 104% | 96.9% | 105 | 113 |
| O=C(O)CCC(=O)OC(C1CO1)C(OC(=O)CCC(=O)O)C1CO1 (stereo not drawn) | 102% | 96.5% | 112 | 102% | 103% | 91% | 97.4% | 103 | 99.9 |
| CN(C)C(=O)Oc1cccc([N+](C)(C)C)c1 | 109% | 92.8% | 129 | 100% | 113% | 109% | 102% | 116 | 109 |
| CCC/C=C(/C(C)=O)C(=O)OCC | 107% | 95.7% | 110 | 108% | 114% | 111% | 90.8% | 113 | 113 |
| Cc1ccc(C(=O)N/N=C/c2ccc3c(c2)OCO3)cc1 | 91% | 101% | 98.8 | 97.5% | 96.6% | 80.9% | 97.7% | 99.8 | 113 |
